Test results published in PubChem BioAssay AID743398 (Broad Institute, 2014).
About 3,600 (1.2%) of roughly 300,000 compounds were called active. Many of the other results were omitted from the sample, so actives are more common in it than they were. Values without a mark were called inactive. No stated cut-off is given here; in the data, active means activation above about 30% (passing the limit was not always enough); inconclusive means no clear call, values can overlap the other calls.

Test: activation of beta-catenin signaling reporter – cell-based, plate reader, single point, primary screen (AID 743398);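 further: 0% = neutral control wells and 100% = positive control wells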
Details: Wnt/beta-catenin reporter cell assay, activator, at 9.35 µM, active compounds read high

Structure (SMILES)	activation
COC(=O)C(C)Oc1ccc2c(c1)O/C(=C\c1cccc(Br)c1)C2=O (configuration not stated)	-0.1%
CC(=O)Nc1cccc(-c2cc(NC=O)c3ncc(-c4ccc(F)c(Cl)c4)n3c2)c1	-1.52%
COc1cc2ccccc2cc1C(=O)Nc1ccccc1C	38.1% (active)
Cc1ccc(C(=O)NNC(=O)c2cccs2)cc1	6.9%
Cn1c(CCN2CCN(c3ccccn3)CC2)nc2cc(NS(=O)(=O)c3ccc(F)cc3)ccc21	-2.6%
O=C(COC(=O)c1ccc(O)cc1O)c1ccc2c(c1)OCCO2	53.6% (active)
O=C(NN=Cc1ccco1)C(=O)Nc1ccc(Cl)c([N+](=O)[O-])c1	-3.58%
CCNc1nc(-c2cc3ccccc3o2)cs1	55.9% (active)
CC(C)CC1C(=O)N(Cc2cn(CC3CCCCC3)nn2)CCS(=O)(=O)N1Cc1ccc(-c2ccc(Cl)cc2)cc1 (configuration not stated)	-6.32%
Cc1ccc(Nc2ncnc3c2cnn3C)c(C)c1	0.858%
CCc1ccc(C2=CC(=O)CC(C)(C)C2=O)cc1	-1.61%
COC(=O)c1ccc2nc(-c3ccc(OC)c(OC)c3)c(Cc3ccccc3)n2c1	-2.38%
CC(C)C[C@H](NC(=O)C1CCC(CNC(=O)[C@@H]2CCCN2C(=O)OC(C)(C)C)CC1)C(=O)O (some centres not stated)	1.33%
CN[C@H]1C[C@H]2c3[nH]c4c(-c5ccccc5)cccc4c3CCN2C(=O)[C@H]1[C@H](C)O	-5.37%
CCCCCCN1C[C@H](O)[C@@H](n2cc(C3CC3)nn2)C[C@@H]1c1ccc(Cl)cc1	0.514%
Cc1nn(-c2ccccc2)c(-n2cccc2)c1C(=O)O	-0.442%
Cc1ccc2nc(N3CCN(C(=O)c4ccco4)CC3)sc2c1	40% (active)
O=C(NC1CCCCC1)c1cc(C2CC2)on1	24.8%
O=C(O)c1ccccc1CSc1nc2ccccc2s1	2.11%
CC(C)CNc1cccc2c1S(=O)(=O)N[C@H](C)CO2	-4.07%
CCc1nc2c(OCc3ccc(Cl)cc3Cl)cccn2c1N(C)C(=O)C(C)C	-1.94%
COC(=O)c1sccc1NC(=S)Nc1ccc(C)cc1	12.9%
Cc1cccc(N2C(=O)c3ccc(C(=O)Nc4cccc(C(=O)O)c4)cc3C2=O)c1	3.97%

Structure (SMILES)	activation
Cc1nc(C)c(-c2csc(NCCc3ccccc3)n2)s1	10.9%
COC(=O)[C@]12C[C@H](CC(=O)NCc3cccc(C(F)(F)F)c3)C(=O)N(Cc3ccc4c(c3)OCO4)C1=C[C@H](COCc1ccccc1)O[C@@H]2C	-11.9%
CN1CCCCC(NC(=O)C(C)(C)C)C1=O (configuration not stated)	-0.306%
Cc1cc(O)c(NC(=O)c2ccc(C)c([N+](=O)[O-])c2)cc1C	4.77%
Oc1ccc(CN2CCN(c3ncccn3)CC2)cc1	-0.601%
CCOc1ccc2nc(NC(=O)c3cc([N+](=O)[O-])ccc3N3CCOCC3)sc2c1	-0.111%
CC(=O)c1ccc2c(c1)OCCOCCOc1ccc(C(C)=O)cc1OCCOCCO2	1.05%
O=C(O)Cn1cnc2c(NCc3ccccc3)ncnc21	-0.517%
Nc1[nH]c(C(=O)c2ccccc2)c(-c2ccc(Cl)cc2Cl)c1C(=O)c1ccccc1	3.74%
Cc1ccccc1-c1nc(NC(C)C)nc2cc(-c3ccccc3)sc12	-8.66%
Cc1ccc(S(=O)(=O)N2C[C@]3(O)C[C@@H]4C(=O)N(c5ccccc5)C(=O)[C@@H]4C[C@]3(OC(=O)NC3CC3)C2)cc1	-1.31%
COc1cc2ccccc2cc1C(=O)Nc1ccncc1	11.7%
O=C(NCc1ccccc1)[C@@H]1CCCN1C(=O)[C@@H](NS(=O)(=O)c1ccc(F)cc1F)C1CCCCC1	-0.246%
Fc1ccccc1-c1cc2cc3c(cc2cn1)OCO3	40.7% (active)
CC1(C(=O)NCc2ccc3c(c2)OCO3)CCN1C(=O)Cc1cccc2ccccc12 (configuration not stated)	12.9%
CC1(C)CC(=O)C=C(c2ccc(COC(=O)c3cc(F)cc(F)c3)cc2)C1=O	0.449%
Cn1c(-c2ccc(C(F)(F)F)cc2)cc2onc(-c3ccccc3)c2c1=O	23.3%
Cc1cc(C)n2c(NCc3ccccc3)c(CC(C)C)nc2n1	-0.325%
Oc1cccc(/C=N/Nc2ccc(Cl)nn2)c1O	125% (active)
CO/N=C/CC(=O)c1ccc(OC)cc1	61.5% (active)
CSCCNC(=O)c1ccc2nc(Cc3ccccc3F)oc2c1	42.9% (active)
COC(=O)[C@]12C[C@H](CC(=O)NCc3ccccc3)C(=O)N(CCC3=CCCCC3)C1=C[C@H](C(C)(C)C)O[C@@H]2C	-7.29%
CCOc1ccc2cc(C#N)c(SCC(=O)OC)nc2c1	86% (active)

Structure (SMILES)	activation
O=C(CCc1ccc(O)cc1)NN=Cc1cc(Br)ccc1O	-2.84%
Cc1cccc(C(=O)OCC(=O)Nc2ccc(F)cc2)c1	-0.891%
CC(=O)Nc1cnc(-c2ccc(O)cc2C)cn1	-0.836%
CCOC(=O)C1=C(C)NC(SC)=NC1c1ccccc1 (configuration not stated)	-2.32%
Cc1ccc(-c2ccc(CN3C(C(C)C)C(=O)N(Cc4cn(CCC5OCCO5)nn4)CCS3(=O)=O)cc2)cc1 (configuration not stated)	-0.655%
CCN(C(=O)CSc1ncnc2c1cnn2-c1ccccc1)C1CCS(=O)(=O)C1 (configuration not stated)	0.526%
CN=c1scc(-c2cc(OC)ccc2OC)n1/N=C/c1c(C)[nH]c2ccccc12	68.5% (active)
Cc1ccc(S(=O)(=O)N2CC3C(=O)C[C@@H](c4ccccc4Cl)N(S(=O)(=O)c4ccc(C)cc4)C3CC2c2ccccc2)cc1 (some centres not stated)	-1.39%
Cc1nc2cc(NC(=O)CSc3nc4c(C)cccc4cc3C#N)ccc2s1	-2.44%
COc1cccc(C(NC(C)=O)c2nc(-c3cnc4ccccc4c3)cs2)c1 (configuration not stated)	-0.125%
CCCCCCNC(=O)O[C@H]1CN(C(=O)OC(C)C)N(C(=O)OC(C)C)[C@@H]2CN(S(=O)(=O)c3ccc(C)cc3)C[C@]12O	-6.88%
Cc1ccc(N)cc1CN1CCN(c2ncc(Cc3ccccc3)cn2)CC1	-1.28%
Cc1ccc(NC(=O)Nc2ccccc2)c(Br)c1	50.8% (active)
COC(=O)c1ccc(SCc2ccccc2)nc1	51.6% (active)
CCN(CC)CCCNC(=O)COc1ccc2oc3c(c2c1)CCCC3	-0.131%
Cc1ccc2c(c1)N(CC(=O)NCC1CCCO1)C(=O)CO2 (configuration not stated)	6.02%
O=C(COc1ccc(/C=N/NC(=O)c2ccc(O)cc2)cc1)Nc1ccc([N+](=O)[O-])cc1	46.5% (active)
CCN(CC)C(=O)C1=C(C)N(Cc2ccc(F)cc2)C(=O)C(CC(=O)NCc2cccc3ccccc23)C1 (configuration not stated)	-3.01%
CCOC(=O)C(=O)C1C(=O)Nc2ccccc21 (configuration not stated)	3.02%
O=C(Nc1nnc(C2CC2)s1)c1ccccn1	3.38%
CN(C)C(=O)c1ccc(NC(=O)COC(=O)c2cc3c(s2)CCCCC3)cc1	0.414%
COc1ccc(CCNC(=O)CSc2nc(-c3ccc(OC)c(OC)c3)ccc2C#N)cc1	-3.46%
CC(C)c1cc(C(=O)NC2CCCCCC2)c2ccccc2n1	-2.8%

Structure (SMILES)	activation
C[C@H](NC(=O)[C@@H]1CCCN1C(=O)[C@@H]1CCCN1C(=O)c1ccccc1)c1ccccc1	-3.41%
CC(=O)Nc1ccc(C(=O)NNC(=O)CCCCC(=O)NNC(=O)c2ccc(NC(C)=O)cc2)cc1	1.15%
NC(=O)c1ncn([C@@H]2O[C@H](C(=O)O)[C@@H](O)[C@H]2O)n1	3.51%
CCn1nc(C(=O)OCC(=O)N2c3ccccc3CC2C)c2ccccc2c1=O (configuration not stated)	-0.818%
O=C(N/N=C/c1ccco1)c1csc2c1CCCC2	14.7%
COC(=O)Cc1[nH]n(-c2nc3ccccc3s2)c(=O)c1C(C)=Nc1ccc(OC)cc1	-8.84%
Cc1cccc(NC(=O)Nc2ccc3c(c2)OCO3)n1	44.4% (active)
COc1ccc(NC(=O)c2sc(=O)n(Cc3ccc(S(=O)(=O)N(C)C)cc3)c2C)cc1	-1.18%
O=C(NCc1cccnc1)c1cccc(-c2cc3ccccc3oc2=O)c1	-9.13%
O=S(=O)(Nc1ccc2cn[nH]c2c1)c1ccccc1	-1.72%
COc1ccc(-c2csc(Nc3cccc(C)n3)n2)cc1OC	50% (active)
O=C(COc1ccc2oc3c(c2c1)CCCC3)Nc1ccccn1	39.6% (active)
CCOC(=O)N1CCN(C(=O)C[C@@H]2C[C@@]3(C(=O)OC)CCCCC=C3N(CCC3=CCCCC3)C2=O)CC1	-3.76%
CCCCCCCCN1C(=O)[C@@H](CC(=O)NCc2ccc(C)o2)C[C@@]2(C(=O)OC)C1=C[C@H](C(C)(C)C)O[C@@H]2C	-3.74%
O=C(NCCc1c[nH]c2ccccc12)c1cccc(Br)c1	0.278%
CCc1nc2ccc(C(=O)Nc3ccc(OC)c(OC)c3)cn2c1N(C)C(=O)c1cccc(OC)c1	-0.76%
COc1cccc(-c2cc3nc(NCCOc4ccccc4Cl)n(C)c(=O)c3s2)c1	0.348%
CCOC(=O)C1(C)CCCN(C(=O)c2cccc(Cl)c2)C1 (configuration not stated)	-1.09%
O=S(=O)(Nc1ccc2nc(-c3ccco3)[nH]c2c1)c1ccccc1	37.5% (active)
O=[N+]([O-])c1ccc(C(S(=O)(=O)Cc2ccccc2)S(=O)(=O)Cc2ccccc2)cc1	-5.67%
NC(c1ccccc1)c1csc(NC(=O)Nc2cccc(C(F)(F)F)c2)n1 (configuration not stated)	-0.452%
O=C(c1ccc(N2CCOCC2)c([N+](=O)[O-])c1)N1CCN(S(=O)(=O)c2cccs2)CC1	42% (active)
Cc1csc(NC(=O)c2ccc(C)s2)n1	43.1% (active)
